Data on 16 molecules can be found in PubChem BioAssay.

Assay [1] can be described thus: EMT-state selective cytotoxicity in co-culture – imaging, PC-3E GFP, TEM4-18 mCherry, primary screen (AID 1345086).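 On all read-outs here: cells exposed to compound for 72 h before imaging.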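 On red/green cell ratio (normalised): normalised mesenchymal count divided by normalised epithelial count so high means epithelial killing.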 As to conditions: PC-3E GFP / TEM4-18 mCherry co-culture, imaging cell counts, at 1 µM; for red/green cell ratio (normalised): actives lie on both sides, counts scaled to control wells, 1 = unselective.
The target of assay [2] is Mitogen-activated protein kinase 7 (Homo sapiens) (UniProt Q13164). The experiment in a line: Gal4-ERK5 driven luciferase induction – cell-based, HTS, primary screen (AID 1508626;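 active means luciferase signal above three times the same-plate solvent-only control wells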;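 further: luciferase driven by Gal4-ERK5 fusion binding five Gal4 sites before minimal TATA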). Particulars: HeLa Gal4-ERK5 transactivation, 18 h, at 5 µM, stronger effect = higher value.
Sequence of Mitogen-activated protein kinase 7 (Homo sapiens) (Q13164 whole entry, looked up, the tested form may be a part): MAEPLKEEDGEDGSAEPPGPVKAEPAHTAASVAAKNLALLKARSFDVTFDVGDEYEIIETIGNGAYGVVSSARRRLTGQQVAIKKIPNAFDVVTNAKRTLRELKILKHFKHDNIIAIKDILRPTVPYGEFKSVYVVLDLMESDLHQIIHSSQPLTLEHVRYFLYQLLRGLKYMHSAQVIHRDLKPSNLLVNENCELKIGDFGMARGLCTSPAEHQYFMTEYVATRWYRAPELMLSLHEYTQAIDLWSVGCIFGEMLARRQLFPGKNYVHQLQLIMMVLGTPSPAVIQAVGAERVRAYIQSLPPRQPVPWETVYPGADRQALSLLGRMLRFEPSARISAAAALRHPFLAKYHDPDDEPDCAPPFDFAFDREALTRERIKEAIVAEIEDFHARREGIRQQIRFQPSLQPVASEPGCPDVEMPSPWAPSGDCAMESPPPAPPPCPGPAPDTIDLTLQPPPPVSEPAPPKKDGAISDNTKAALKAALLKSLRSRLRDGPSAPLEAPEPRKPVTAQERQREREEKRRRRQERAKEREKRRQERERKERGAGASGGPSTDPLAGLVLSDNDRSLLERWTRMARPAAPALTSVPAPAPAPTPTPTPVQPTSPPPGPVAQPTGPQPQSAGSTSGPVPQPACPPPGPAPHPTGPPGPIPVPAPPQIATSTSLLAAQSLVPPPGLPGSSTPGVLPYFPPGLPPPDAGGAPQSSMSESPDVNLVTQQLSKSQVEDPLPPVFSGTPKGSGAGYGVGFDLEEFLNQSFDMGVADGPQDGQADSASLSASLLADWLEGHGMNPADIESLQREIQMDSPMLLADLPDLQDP
Assay [3] in a line: blockers of polyQ-driven CASP3 activation – cell-based (AID 1583). Particulars: polyglutamine-induced caspase-3 activation, cell assay; stronger effect = higher value;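 tested at 10 µM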.
The nature of assay [4]: yeast 75Q aggregation reduction – 75Q-TubU reporter (AID 1593). As to conditions: Yeast 75Q polyglutamine aggregation reporter.
Assay [5] in a line: blockers of cytochrome c efflux from mitochondria – biochemical, purified mitochondria (AID 1603).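 Further: mouse liver mitochondria challenged with calcium chloride; signal normalized to the plate average as 100%.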 Particulars: stronger effect = lower value.
The mark [6] stands for this setting: measured here: epithelial PC-3E GFP cell survival.
The mark [7] stands for this setting: measured here: mesenchymal TEM4-18 mCherry cell survival.

The source made the active and inactive calls.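 How the source made its calls, unless noted: active means compounds killing one labelled cell type while sparing the other, by normalised counts and ratio limits, not self-fluorescent; inactive means the rest.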

On to `COc1ccc2oc3ccccc3c(=O)c2c1`, for which, in assay [1], the red/green cell ratio (normalised) is 0.95 (inactive). Moreover, the normalised cell number in assay [1] (setting [6]) was 1.2; in assay [1] (setting [7]), 1.14. Also, the luciferase signal in assay [2] was 88 AU (inactive).

`O=C(O)c1cc(=O)c(O)c2c(O)c(O)c(O)cc2c1`: the red/green cell ratio (normalised) in assay [1] was 0.85 (inactive). The normalised cell number in assay [1] (setting [6]) was 1.11; in assay [1] (setting [7]), 0.94. Also, the luciferase signal in assay [2] was 100 AU (inactive).

Turning to `CC(=O)Oc1ccc2c(c1C(C)C)CCC1C(C)(C)CCC[C@]21C` (some centres not stated), the red/green cell ratio (normalised) in assay [1] was 0.8 (inactive). Also, the figures for the normalised cell number in assay [1] (setting [6]) and in assay [1] (setting [7]) were 1.07 and 0.86, respectively. Further, the luciferase signal in assay [2] is 20 AU (inactive).

With `O=C1C=CC(=O)c2c(O)c(Cl)c(Cl)c(O)c21`, in assay [1], the red/green cell ratio (normalised) is 1 (inactive). The normalised cell number in assay [1] (setting [6]) and in assay [1] (setting [7]) was 1.04 each time. In assay [2], the luciferase signal is 12 AU (inactive).

In the case of `COc1cc2oc3cc(OC)c(OC)c(CC=C(C)C)c3c(=O)c2c(OC)c1CC=C(C)C`, the red/green cell ratio (normalised) in assay [1] is 0.95 (inactive). The normalised cell number turned out to be 1.02 in assay [1] (setting [6]) and 0.97 in assay [1] (setting [7]). Besides, the luciferase signal in assay [2] was 164 AU (inactive).

As for `OC[C@H]1O[C@@H](O[C@H]2[C@H](O)[C@@H](O)[C@@H](O)O[C@@H]2CO)[C@H](O)[C@@H](O)[C@@H]1O`, in assay [1], the red/green cell ratio (normalised) was 1.17 (inactive). Also, the values for the normalised cell number in assay [1] (setting [6]) and in assay [1] (setting [7]) were 0.89 and 1.04, respectively. In addition, in assay [2], the luciferase signal was 32 AU (inactive).

`COc1ccc(-c2oc3cc(OC)c(OC)c(OC)c3c(=O)c2OC)cc1OC`: the red/green cell ratio (normalised) in assay [1] is 1.2 (inactive). For the same molecule, the results for the normalised cell number in assay [1] (setting [6]) and in assay [1] (setting [7]) were 0.9 and 1.08, respectively. Further, the luciferase signal in assay [2] is 32 AU (inactive).

As to `O=C(NC1CCCCC1)NC1CCCCC1`, the red/green cell ratio (normalised) in assay [1] is 0.92 (inactive). Moreover, the results for the normalised cell number in assay [1] (setting [6]) and in assay [1] (setting [7]) were 1.15 and 1.06, respectively. In addition, the luciferase signal in assay [2] is 60 AU (inactive).

As for `COc1ccc(-c2cc(=O)c3c(OC)c(OC)c(OC)cc3o2)cc1OC`, in assay [1], the red/green cell ratio (normalised) is 1.21 (inactive). In addition, the normalised cell number in assay [1] (setting [6]) amounted to 0.9; in assay [1] (setting [7]) it was 1.08. Further, in assay [2], the luciferase signal is 36 AU (inactive).

As to `COc1ccc(-c2coc3cc(O)ccc3c2=O)c(OC)c1`, the red/green cell ratio (normalised) in assay [1] was 1.02 (inactive). For the same molecule, the figures for the normalised cell number in assay [1] (setting [6]) and in assay [1] (setting [7]) were 1.07 and 1.08, respectively. In addition, the luciferase signal in assay [2] is 60 AU (inactive).

Broadly, the inhibition is the drop in the measured response relative to a control, in per cent. For the molecule `O=c1ccn([C@@H]2O[C@H](COP(=O)(O)OP(=O)(O)OP(=O)(O)O)[C@@H](O)[C@H]2O)c(=O)[nH]1`, the inhibition in assay [3] is -7.02%. The molecule further displayed a score in assay [4] of 1.5. Moreover, the cytochrome c release ratio in assay [5] stood at 0.87. The red/green cell ratio (normalised) in assay [1] is 1.18 (inactive). Besides, the normalised cell number in assay [1] (setting [6]) worked out at 0.94; in assay [1] (setting [7]), 1.1. Moreover, in assay [2], the luciferase signal was 36 AU (inactive).

With `CC(=O)OC/C=C(\C)CC/C=C(\C)CC/C=C(\C)CC/C=C(\C)CC/C=C(\C)CC/C=C(\C)CC/C=C(\C)CC/C=C(\C)CCC=C(C)C`, in assay [1], the red/green cell ratio (normalised) is 0.99 (inactive). Also, the normalised cell number in assay [1] (setting [6]) is 1.05; in assay [1] (setting [7]) it was 1.04. The luciferase signal in assay [2] was 84 AU (inactive).

On to `COc1ccc([C@H]2COc3c(ccc(O)c3OC)C2)c(OC)c1O`, for which the red/green cell ratio (normalised) in assay [1] is 0.9 (inactive). Moreover, the normalised cell number in assay [1] (setting [6]) came to 0.99; in assay [1] (setting [7]), 0.9. Further, the luciferase signal in assay [2] is 60 AU (inactive).

On to `COc1ccc2c(c1)OCC(Cc1ccc(O)c(OC)c1)C2=O` (configuration not stated), for which the red/green cell ratio (normalised) in assay [1] was 0.93 (inactive). The normalised cell number in assay [1] (setting [6]) came out at 1.04; in assay [1] (setting [7]), 0.96. In assay [2], the luciferase signal is 84 AU (inactive).

Take `O=S(=O)(O)c1cc(N=C=S)ccc1/C=C/c1ccc(N=C=S)cc1S(=O)(=O)O`: the red/green cell ratio (normalised) in assay [1] was 0.86 (inactive). Besides, the results for the normalised cell number in assay [1] (setting [6]) and in assay [1] (setting [7]) were 1.29 and 1.11, respectively. Also, in assay [2], the luciferase signal was 52 AU (inactive).

Take `C=C[C@@H](C1=CC(=O)C(OC)=C(OC)C1=O)c1ccccc1`: the red/green cell ratio (normalised) in assay [1] is 0.99 (inactive). For the same molecule, the normalised cell number in assay [1] (setting [6]) and in assay [1] (setting [7]) was 1.04 in each case. Further, the luciferase signal in assay [2] was 136 AU (inactive).
